Measured values reported in PubChem BioAssay (EPA / NIEHS).
Values joined by “and” are separate entries in the source; they are usually repeats but may differ in a detail not shown here. Equal values may be shown once. Records with an inconclusive call do not appear. Active and inactive are the calls of the source. Rule for the calls, unless noted: active = hit-call score of the fitted dose curve at least 0.9, where 1 is the maximum; inconclusive = response in the unintended direction; inactive = score below 0.9.

Experiments:
[1] = target: Sodium channel protein type 1 subunit alpha (Rattus norvegicus) (UniProt P04774); experiment: NVS_IC_rNaCh_site2: NovaScreen (NVS) Ion Channel Assay for rat Sodium Channel, Site 2 (NaCh) (AID 2283322);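 note: hit means loss of radioligand binding signal relative to DMSO so AC50 marks displacement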
In short: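 Membranes: rat forebrain. Format: competitive radioligand displacement, filter separation, scintillation readout, 1 h exposure. Primary screen in duplicate at 25 uM; actives retested in concentration series.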

[2] = target: rat Peripheral-type Benzodiazepine Receptor (PBR), Tspo (gene 24230) (UniProt P16257); experiment: NVS_MP_rPBR: NovaScreen (NVS) Membrane Protein Assay for rat Peripheral-type Benzodiazepine Receptor (PBR) (AID 2283335)
In short: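 Radioligand displacement, rat kidney membrane prep, 1 h exposure, filter-based scintillation read; DMSO baseline, loss-of-signal scored. Primary screen at 25 uM in duplicate, actives followed up in concentration series.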

NCBI gene 24521 = experiment: NVS_IC_rKATPCh: NovaScreen (NVS) Ion Channel Assay for rat Potassium Channel, ATP-Sensitive (KATPCh) (AID 2283319)
In short: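 Rat cortical membranes; radioligand binding at ATP-sensitive K channel site, filter-based scintillation counting 2 h after dosing. Single-point duplicate screen at 25 uM, hits rerun in concentration-response up to 50 uM; loss of signal versus DMSO.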

[3] = target: bovine Gamma-Aminobutyric Acid Type A Receptor BDZ, alpha 1 site (GABARa1), GABRA1 (gene 780973) (UniProt P08219); experiment: NVS_LGIC_bGABARa1: NovaScreen (NVS) Ligand-Gated Ion Channel Assay for bovine Gamma-Aminobutyric Acid Type A Receptor BDZ, alpha 1 site (GABARa1) (AID 2283321)
Sequence of bovine Gamma-Aminobutyric Acid Type A Receptor BDZ, alpha 1 site (GABARa1), GABRA1 (gene 780973) (P08219 whole entry, looked up): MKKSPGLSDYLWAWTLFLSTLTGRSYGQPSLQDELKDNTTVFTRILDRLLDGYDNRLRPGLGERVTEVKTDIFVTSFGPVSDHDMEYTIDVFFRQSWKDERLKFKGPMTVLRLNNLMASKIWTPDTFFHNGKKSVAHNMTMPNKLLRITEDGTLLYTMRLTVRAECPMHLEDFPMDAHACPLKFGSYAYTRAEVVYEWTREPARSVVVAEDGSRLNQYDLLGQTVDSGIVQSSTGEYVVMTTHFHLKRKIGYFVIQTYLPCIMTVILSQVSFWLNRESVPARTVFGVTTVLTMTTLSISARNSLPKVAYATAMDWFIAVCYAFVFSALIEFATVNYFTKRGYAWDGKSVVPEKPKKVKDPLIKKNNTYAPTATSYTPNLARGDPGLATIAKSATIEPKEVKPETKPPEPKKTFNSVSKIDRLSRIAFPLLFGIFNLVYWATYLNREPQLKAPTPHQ
In short: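 Radioligand competition binding on bovine cortical membranes, 0.75 h, filter-based scintillation counting. Primary single concentration 25 uM in duplicate; actives rerun in concentration-response to 50 uM max. Loss of signal fitted versus DMSO.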

[4] = target: bovine Gamma-Aminobutyric Acid Type A Receptor BDZ, alpha 5 site (GABARa5), GABRA5 (gene 523515) (UniProt Q08E50); experiment: NVS_LGIC_bGABARa5: NovaScreen (NVS) Ligand-Gated Ion Channel Assay for bovine Gamma-Aminobutyric Acid Type A Receptor BDZ, alpha 5 site (GABARa5) (AID 2283323)
In short: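 Radioligand competitive displacement binding on bovine hippocampal membranes, read 1 hr after dosing by filter-based scintillation counting. Primary screen at 25 uM in duplicate; actives (e.g. ≥30% inhibition) then run in concentration-response up to 50 uM.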

[5] = target: rat Thyrotropin Releasing Hormone Receptor (TRH), Trhr (gene 25570) (UniProt Q01717); experiment: NVS_GPCR_rTRH: NovaScreen (NVS) G Protein-Coupled Receptor Assay for rat Thyrotropin Releasing Hormone Receptor (TRH) (AID 2283329);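 note: hit means lower bound tracer signal versus DMSO baseline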
In short: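 Competitive radioligand binding on rat forebrain membrane preparations, with filtration and scintillation readout after 4 h. Primary testing in duplicate at 25 uM; actives confirmed in concentration-response. DMSO defined baseline.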

[6] = target: human Androgen Receptor (AR), AR (gene 367) (UniProt P10275); experiment: NVS_NR_hAR: NovaScreen (NVS) Nuclear Receptor Binding Assay for human Androgen Receptor (AR) (AID 2283332)
Sequence of human Androgen Receptor (AR), AR (gene 367) (P10275 whole entry, looked up): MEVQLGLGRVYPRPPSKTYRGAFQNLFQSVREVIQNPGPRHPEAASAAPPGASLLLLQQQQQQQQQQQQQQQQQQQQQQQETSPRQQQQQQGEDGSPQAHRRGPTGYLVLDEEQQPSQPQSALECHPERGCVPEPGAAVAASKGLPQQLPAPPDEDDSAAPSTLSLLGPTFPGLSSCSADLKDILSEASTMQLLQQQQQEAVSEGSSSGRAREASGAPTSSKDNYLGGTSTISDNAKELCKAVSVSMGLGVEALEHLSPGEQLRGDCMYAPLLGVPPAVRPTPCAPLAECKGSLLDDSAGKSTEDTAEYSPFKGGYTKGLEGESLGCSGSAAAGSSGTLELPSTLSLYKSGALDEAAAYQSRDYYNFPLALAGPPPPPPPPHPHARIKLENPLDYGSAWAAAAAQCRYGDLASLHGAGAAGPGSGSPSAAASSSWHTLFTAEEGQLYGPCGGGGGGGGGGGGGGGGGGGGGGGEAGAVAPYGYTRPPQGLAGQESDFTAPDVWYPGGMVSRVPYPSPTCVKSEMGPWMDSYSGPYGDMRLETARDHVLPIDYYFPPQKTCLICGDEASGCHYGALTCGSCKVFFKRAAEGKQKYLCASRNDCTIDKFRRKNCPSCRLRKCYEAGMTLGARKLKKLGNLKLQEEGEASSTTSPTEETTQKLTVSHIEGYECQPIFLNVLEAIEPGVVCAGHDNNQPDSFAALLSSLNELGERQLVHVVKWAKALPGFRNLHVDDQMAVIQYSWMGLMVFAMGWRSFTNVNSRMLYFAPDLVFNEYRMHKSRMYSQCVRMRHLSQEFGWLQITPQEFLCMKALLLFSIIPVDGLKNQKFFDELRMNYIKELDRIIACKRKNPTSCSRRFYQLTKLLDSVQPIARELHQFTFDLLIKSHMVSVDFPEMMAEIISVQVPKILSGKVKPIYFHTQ
In short: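 LnCAP cell-free extract; radioligand displacement read by scintillation counting after 20 h. Primary screen single concentration 25 uM in duplicate, actives then run as concentration series; loss-of-signal fitted relative to DMSO baseline.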

[7] = target: Small conductance calcium-activated potassium channel protein 1 (Rattus norvegicus) (UniProt P70606); experiment: NVS_IC_rKCaCh: NovaScreen (NVS) Ion Channel Assay for rat Potassium Channel, Ca2+ Act., VI (KCaCh) (AID 2283336)
Sequence of Small conductance calcium-activated potassium channel protein 1 (Rattus norvegicus) (P70606 whole entry, looked up): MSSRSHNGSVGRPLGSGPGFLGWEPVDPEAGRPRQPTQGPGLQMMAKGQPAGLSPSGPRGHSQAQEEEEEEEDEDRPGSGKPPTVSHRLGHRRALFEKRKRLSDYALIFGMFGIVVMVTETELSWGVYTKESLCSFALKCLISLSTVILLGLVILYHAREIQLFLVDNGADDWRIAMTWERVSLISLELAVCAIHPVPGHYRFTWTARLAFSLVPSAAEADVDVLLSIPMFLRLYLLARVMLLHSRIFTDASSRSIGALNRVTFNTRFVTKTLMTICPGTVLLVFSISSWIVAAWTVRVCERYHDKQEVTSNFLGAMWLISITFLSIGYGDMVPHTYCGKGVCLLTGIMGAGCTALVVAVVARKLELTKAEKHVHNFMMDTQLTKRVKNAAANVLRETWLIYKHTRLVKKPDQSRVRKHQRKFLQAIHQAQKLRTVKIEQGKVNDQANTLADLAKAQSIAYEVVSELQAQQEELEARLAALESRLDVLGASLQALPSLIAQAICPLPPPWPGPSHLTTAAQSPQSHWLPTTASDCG
In short: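 Radioligand binding to rat forebrain membranes, cell-free, read 1 hour after dosing by filter-based scintillation counting. Compounds first run in duplicate at 25 uM, actives then in concentration series; loss of signal vs DMSO indicates displacement.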

[8] = target: human Serotonin, 5-Hydroxytryptamine Receptor 3 (5HT3), HTR3A (gene 3359) (UniProt P46098); experiment: NVS_LGIC_h5HT3: NovaScreen (NVS) Ligand-Gated Ion Channel Assay for human Serotonin, 5-Hydroxytryptamine Receptor 3 (5HT3) (AID 2283325)
Sequence of human Serotonin, 5-Hydroxytryptamine Receptor 3 (5HT3), HTR3A (gene 3359) (P46098 whole entry, looked up): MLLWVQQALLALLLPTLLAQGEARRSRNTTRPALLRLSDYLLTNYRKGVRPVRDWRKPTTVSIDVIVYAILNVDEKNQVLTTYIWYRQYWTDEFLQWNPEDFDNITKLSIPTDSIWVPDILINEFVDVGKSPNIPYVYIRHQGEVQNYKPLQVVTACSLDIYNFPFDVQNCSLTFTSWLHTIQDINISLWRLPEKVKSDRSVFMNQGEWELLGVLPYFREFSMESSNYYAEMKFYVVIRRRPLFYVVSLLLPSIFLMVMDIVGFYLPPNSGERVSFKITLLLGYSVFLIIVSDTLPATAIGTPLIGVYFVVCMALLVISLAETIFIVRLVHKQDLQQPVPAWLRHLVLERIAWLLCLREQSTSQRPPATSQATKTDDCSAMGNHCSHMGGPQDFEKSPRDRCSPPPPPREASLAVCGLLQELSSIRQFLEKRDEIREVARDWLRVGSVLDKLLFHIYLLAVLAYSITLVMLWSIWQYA
In short: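 Radioligand displacement binding to human 5-HT3 from HEK293 membranes, read by filter-based scintillation counting after 1 h. Screen at 25 uM in duplicate; chemicals passing threshold were retested in concentration-response up to 50 uM.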

[9] = target: bovine Gamma-Aminobutyric Acid Type A Receptor Agonist (GABAR Agonist), GABRA1 (gene 780973) (UniProt P08219); experiment: NVS_LGIC_bGABAR_Agonist: NovaScreen (NVS) Ligand-Gated Ion Channel Assay for bovine Gamma-Aminobutyric Acid Type A Receptor Agonist (GABAR Agonist) (AID 2283338)
Sequence of bovine Gamma-Aminobutyric Acid Type A Receptor Agonist (GABAR Agonist), GABRA1 (gene 780973) (P08219 whole entry, looked up): as the sequence (P08219 whole entry, looked up) above
In short: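 Radioligand binding to bovine cerebellar membranes in agonist format, read by filter-based scintillation counting after 1 h. Primary screen in duplicate at 25 uM, with actives followed in concentration series. Gain of signal versus DMSO.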

[10] = target: Voltage-gated inwardly rectifying potassium channel KCNH2 (Homo sapiens) (UniProt Q12809); experiment: NVS_IC_hKhERGCh: NovaScreen (NVS) Ion Channel Assay for human Potassium Channel ERG (KhERGCh) (AID 2283333)
Sequence of Voltage-gated inwardly rectifying potassium channel KCNH2 (Homo sapiens) (Q12809 whole entry, looked up): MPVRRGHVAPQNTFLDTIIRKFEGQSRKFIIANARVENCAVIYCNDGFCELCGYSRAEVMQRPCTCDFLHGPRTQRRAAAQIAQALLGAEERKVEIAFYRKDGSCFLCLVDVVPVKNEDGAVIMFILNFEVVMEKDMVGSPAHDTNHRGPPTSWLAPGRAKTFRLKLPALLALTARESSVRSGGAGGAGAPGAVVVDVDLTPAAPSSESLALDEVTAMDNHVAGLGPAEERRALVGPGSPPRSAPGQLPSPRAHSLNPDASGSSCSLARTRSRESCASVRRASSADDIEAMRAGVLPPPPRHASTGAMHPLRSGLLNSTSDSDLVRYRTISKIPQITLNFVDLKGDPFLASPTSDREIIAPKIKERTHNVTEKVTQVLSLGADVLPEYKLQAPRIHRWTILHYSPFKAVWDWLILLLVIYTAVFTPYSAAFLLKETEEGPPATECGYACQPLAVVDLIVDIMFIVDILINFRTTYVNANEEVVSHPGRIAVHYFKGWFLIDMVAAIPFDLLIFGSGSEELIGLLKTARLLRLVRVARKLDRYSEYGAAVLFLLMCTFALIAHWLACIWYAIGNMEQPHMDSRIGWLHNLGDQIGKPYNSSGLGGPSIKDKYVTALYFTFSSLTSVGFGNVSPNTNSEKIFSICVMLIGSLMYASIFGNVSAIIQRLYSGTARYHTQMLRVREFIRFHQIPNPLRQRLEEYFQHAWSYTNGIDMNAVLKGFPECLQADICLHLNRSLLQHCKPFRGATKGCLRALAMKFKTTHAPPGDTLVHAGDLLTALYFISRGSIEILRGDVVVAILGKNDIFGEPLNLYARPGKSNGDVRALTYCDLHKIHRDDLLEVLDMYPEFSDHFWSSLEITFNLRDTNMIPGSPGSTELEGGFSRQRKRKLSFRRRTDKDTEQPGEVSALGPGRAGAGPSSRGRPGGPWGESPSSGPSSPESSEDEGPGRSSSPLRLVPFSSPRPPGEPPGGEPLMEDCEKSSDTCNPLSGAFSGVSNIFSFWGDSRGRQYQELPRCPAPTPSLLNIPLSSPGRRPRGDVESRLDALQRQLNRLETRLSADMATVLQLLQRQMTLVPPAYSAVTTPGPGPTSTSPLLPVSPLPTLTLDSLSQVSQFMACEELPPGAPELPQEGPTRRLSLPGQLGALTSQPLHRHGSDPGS
In short: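 Cell-free radioligand competition binding on hERG protein extracted from CHO cells, read by filter-based scintillation counting 0.75 h after dosing. Primary screen at 25 uM in duplicate, actives followed in concentration series. Signal loss fitted versus DMSO.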

[11] = NVS_IC_rCaBTZCHL: NovaScreen (NVS) Ion Channel Assay for Calcium Channel, Type L, Benzothiazepine Site (CaBTZCHL) (AID 2283337)
In short: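 Competitive displacement of a site-specific radioligand from rat cortex membranes, measured as signal loss against DMSO baseline by filter radiodetection after 1.5 h. Single-point 25 uM primary screen.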

[12] = target: rat Gamma-Aminobutyric Acid Type A Receptor, Non-Selective (GABAR-NonSelective), Gabra1 (gene 29705) (UniProt P62813); experiment: NVS_LGIC_rGABAR_NonSelective: NovaScreen (NVS) Ligand-Gated Ion Channel Assay for rat Gamma-Aminobutyric Acid Type A Receptor, Non-Selective (GABAR-NonSelective) (AID 2283326)
In short: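 Radioligand displacement on rat whole-brain extract, 1 h, filter scintillation readout; signal loss fitted versus DMSO. Primary screen in duplicate at 25 uM; hits (e.g. ≥30% inhibition) retested in concentration-response up to 50 uM.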

[13] = target: rat Oxytocin Receptor (OXT), Oxtr (gene 25342) (UniProt P70536); experiment: NVS_GPCR_rOXT: NovaScreen (NVS) G Protein-Coupled Receptor Assay for rat Oxytocin Receptor (OXT) (AID 2283330)
In short: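 Radioligand displacement on rat uterine membranes, 1 h incubation, filter-based scintillation counting. Chemicals were screened in duplicate at 25 uM, and those passing threshold were retested in concentration-response up to 50 uM. Loss of binding was fitted versus DMSO.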

[14] = target: human Peripheral-type Benzodiazepine Receptor (PBR), TSPO (gene 706) (UniProt P30536); experiment: NVS_MP_hPBR: NovaScreen (NVS) Membrane Protein Assay for human Peripheral-type Benzodiazepine Receptor (PBR) (AID 2283331);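 note: hits reduce radioligand binding relative to DMSO baseline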
In short: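 Radioligand displacement on human colonic cell membranes, 1 h incubation; bound radioactivity by filtration and scintillation counting. Primary screen in duplicate at 25 uM single concentration, actives followed up in concentration series; loss of binding versus DMSO.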

[15] = NVS_IC_rCaDHPRCh_L: NovaScreen (NVS) Ion Channel Assay for rat Calcium Channel, Type L, Dihydropyridine Site (CaDHPRCh_L) (AID 2283320)
In short: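 Radioligand binding to dihydropyridine site on rat cortical membranes, filter-based scintillation counting, 1 h after dosing. Screened in duplicate at 25 uM; actives rerun in concentration-response up to 50 uM. Loss of signal versus DMSO baseline.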

[16] = target: rat Glutamate, AMPA Site (AMPA), Gria1 (gene 50592) (UniProt P19490); experiment: NVS_LGIC_rAMPA: NovaScreen (NVS) Ligand-Gated Ion Channel Assay for rat Glutamate, AMPA Site (AMPA) (AID 2283324)
Sequence of rat Glutamate, AMPA Site (AMPA), Gria1 (gene 50592) (P19490 whole entry, looked up): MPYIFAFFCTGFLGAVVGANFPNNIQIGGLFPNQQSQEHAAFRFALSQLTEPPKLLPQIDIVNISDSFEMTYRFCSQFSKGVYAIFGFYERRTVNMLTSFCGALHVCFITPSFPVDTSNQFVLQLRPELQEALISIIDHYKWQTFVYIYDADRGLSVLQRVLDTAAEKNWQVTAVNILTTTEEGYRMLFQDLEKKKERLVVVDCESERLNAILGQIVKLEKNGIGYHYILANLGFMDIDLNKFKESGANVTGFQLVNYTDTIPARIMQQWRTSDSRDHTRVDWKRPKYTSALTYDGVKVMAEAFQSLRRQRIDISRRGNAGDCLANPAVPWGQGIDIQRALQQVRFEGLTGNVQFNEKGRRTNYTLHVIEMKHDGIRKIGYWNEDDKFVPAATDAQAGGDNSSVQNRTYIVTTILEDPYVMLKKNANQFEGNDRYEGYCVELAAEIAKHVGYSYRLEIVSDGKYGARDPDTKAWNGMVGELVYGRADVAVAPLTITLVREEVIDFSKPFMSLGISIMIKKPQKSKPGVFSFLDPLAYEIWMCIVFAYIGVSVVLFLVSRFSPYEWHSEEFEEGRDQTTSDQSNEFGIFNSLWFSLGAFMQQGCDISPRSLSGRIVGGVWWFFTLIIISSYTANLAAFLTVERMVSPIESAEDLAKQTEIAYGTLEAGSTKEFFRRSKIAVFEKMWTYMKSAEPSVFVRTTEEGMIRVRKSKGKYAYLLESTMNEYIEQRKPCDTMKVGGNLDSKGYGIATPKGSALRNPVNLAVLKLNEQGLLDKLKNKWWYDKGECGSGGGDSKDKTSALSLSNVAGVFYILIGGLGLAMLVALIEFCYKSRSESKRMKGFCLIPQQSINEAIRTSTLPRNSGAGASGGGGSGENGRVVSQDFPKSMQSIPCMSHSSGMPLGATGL
In short: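 Rat forebrain membranes; radioligand binding read 1 h after dosing by filtration and scintillation counting. Duplicate single-point screen at 25 uM, then concentration-response to 50 uM for threshold hits (e.g. 30% inhibition); loss of signal vs DMSO.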

[17] = target: rat Gamma-Aminobutyric Acid Type A Receptor BDZ, alpha 6 site (GABARa6), Gabra6 (gene 29708) (UniProt P30191); experiment: NVS_LGIC_rGABARa6: NovaScreen (NVS) Ligand-Gated Ion Channel Assay for rat Gamma-Aminobutyric Acid Type A Receptor BDZ, alpha 6 site (GABARa6) (AID 2283339)
In short: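 Rat cerebellar membranes; radioligand binding, filtration and scintillation counting, read 1 h after dosing. Single-concentration duplicate screen at 25 uM, then concentration-response up to 50 uM for actives; loss of signal fitted versus DMSO baseline.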

[18] = target: Glutamate receptor ionotropic, kainate 1 (Rattus norvegicus) (UniProt P22756); experiment: NVS_IC_rKAR: NovaScreen (NVS) Ion Channel Assay for rat Kainic Acid Receptors (KAR) (AID 2283334; active = hit-call score of the fitted dose curve at least 0.9, where 1 is the maximum; inactive = score below 0.9)
In short: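 Radioligand displacement binding using rat forebrain membranes, 1 h incubation, filter-based scintillation counting. Screened in duplicate at 25 uM, with actives retested in concentration-response up to 50 uM; fitted against DMSO.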

COP(=S)(OC)SCN1C(=O)c2ccccc2C1=O
outcome [1]: inactive
AC50 [2]: 11.3 µM (active)

O=[N+]([O-])c1ccc(Oc2ccc(Cl)cc2Cl)cc1
outcome (NCBI gene 24521): inactive

C[C@]12C=CC3=C4CCC(=O)C=C4CC[C@H]3[C@@H]1CC[C@@H]2O
AC50 [3]: 20.5 µM (active)
AC50 [4]: 40.7 µM (active)
outcome [5]: inactive
AC50 [6]: 0.345 nM (active) and 9.04 nM (active)
outcome [7]: inactive

CCCCCOC(=O)c1ccccc1C(=O)OCCCCC
outcome [1]: inactive

O=C(Oc1ccc(Br)cc1)N1CCN2CCC1CC2
outcome (NCBI gene 24521): inactive
outcome [3]: inactive
AC50 [1]: 8.18 µM (active)
AC50 [8]: 12.5 µM (active)
outcome [7]: inactive
AC50 [9]: 25 µM (active)

CC(C)(C)C(O)(CCc1ccc(Cl)cc1)Cn1cncn1 (centres undefined)
AC50 [1]: 25 µM (active)
outcome [10]: inactive
AC50 [2]: 6.45 µM (active)
AC50 [11]: 16 µM (active)

c1ccc(N=Nc2ccccc2)cc1
outcome [8]: inactive

O=C(N[C@H](c1ccccc1)[C@@H]1CN2CCC1CC2)c1c(Cl)ccc(C(F)(F)F)c1Cl
AC50 [1]: 0.113 µM (active)
AC50 [12]: 0.238 µM (active)
outcome [13]: inactive
outcome [14]: inactive
outcome [10]: inactive
outcome [2]: inactive
outcome [7]: inactive
AC50 [11]: 3.07 µM (active)

CC(C)N(Cc1ccccc1)C(=O)C(C)(C)C
outcome [8]: inactive

Cc1cccc(N)c1N
outcome [8]: inactive

ClCCOCCCl
AC50 [8]: 1.38 µM (active)

CCC[CH2][Sn]([Cl])([CH2]CCC)[CH2]CCC
AC50 [15]: 11.6 µM (active)
AC50 [1]: 17.7 µM (active)
outcome [16]: inactive
AC50 [10]: 4.03 µM (active)
AC50 [11]: 16.2 µM (active)
outcome [9]: inactive

CCCCCCCCn1sccc1=O
AC50 [15]: 18 µM (active)
AC50 [1]: 31.5 µM (active)
outcome [16]: inactive
AC50 [14]: 1.24 µM (active)
AC50 [11]: 34.2 µM (active)

Cc1ccc([N+](=O)[O-])cc1
AC50 (NCBI gene 24521): 4.96 µM (active)

CCOC(=O)[C@]1(c2ccccc2)Oc2ccccc2[C@@H]1N
AC50 [15]: 6.77 µM (active)
AC50 [1]: 2.3 µM (active)
AC50 [12]: 1.08 µM (active)
AC50 [10]: 1.44 µM (active)
AC50 [11]: 7.25 µM (active)

c1ccc(NNc2ccccc2)cc1
outcome [16]: inactive

CCCCCCCCCCCCCN1CC(C)OC(C)C1 (centres undefined)
outcome [1]: inactive
outcome [9]: inactive

Clc1ccc(C(c2ccc(Cl)cc2)C(Cl)Cl)cc1
outcome (NCBI gene 24521): inactive

Cc1ccc(N)c(N)c1
outcome [3]: inactive
outcome [17]: inactive

[Cl-].[Cl-].[Hg+2]
AC50 (NCBI gene 24521): 27.6 µM (active)
AC50 [15]: 16.8 µM (active)

CC(C)(O)c1cnn2c(-c3ccc(F)c(-c4c(F)cccc4C#N)c3)cnc2n1
outcome [3]: inactive
AC50 [4]: 0.00229 µM (active)
outcome [12]: inactive
outcome [9]: inactive
outcome [17]: inactive

Brc1ccc(Oc2ccccc2)cc1
outcome [8]: inactive

Nc1ccc(N=Nc2ccccc2)cc1
AC50 [8]: 11.4 µM (active)
outcome [10]: inactive

OCCCBr
outcome [5]: inactive

Nc1ccc(Cl)cc1N
outcome [6]: inactive

CCOc1cccc(C2(N3CCN(c4ccccc4)CC3)CCC(C)CC2)c1 (centres undefined)
outcome [18]: inactive

C1=Cc2cccc3cccc1c23
outcome [18]: inactive

C[N+](C)(C)CC1CO1 (centres undefined)
outcome [7]: inactive
